Screening results: PubChem, Broad Institute
The entries come from a sample that favours hits as a whole.
Tgondii IFNg = inhibitors of Toxoplasma gondii growth with IFN-gamma; Toxoplasma gondii growth in IFN-gamma-treated host cells; stronger effect = lower value; activity change, negative = inhibition, % (no concentration beside the values); 69,000 compounds, 3.8% hits; AID 1259416; in the data active means activity change below about -70%, passing the limit was not always enough;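 further: host cells are HeLa cells infected with Toxoplasma gondii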
Starred values were filed as active, the others as inactive; ! = a repeat was not active.

What do the screens show for `CCN1c2cc(C)ccc2-n2cccc2C12CCN(S(=O)(=O)c1c(C)noc1C)CC2`?
Tgondii IFNg: 64

What do the screens show for `C#Cc1cccc(Nc2ncnc3cc(OC)c(OCCCCCCC(=O)NO)cc23)c1`?
Tgondii IFNg: -80*

What do the screens show for `Cc1[nH]n2c(=O)c3c(nc2c1-c1cccs1)CCC3`?
Tgondii IFNg: -11

What do the screens show for `CN(Cc1nc(C2CC2)no1)C(=O)c1cccc(CC2CCNCC2)c1`?
Tgondii IFNg: 6

Results for COc1cccc2c(C)nc(NC3=NCN(CCCN4CCOCC4)CN3)nc12 ?
Tgondii IFNg: 7

Results for Cc1ccc(-c2nc(C)c(CCNC(=O)C(=O)Nc3ccc4c(c3)OCCO4)s2)cc1 ?
Tgondii IFNg: -38

Results for CN(Cc1ccccc1)C(=O)c1nc(Nc2ccc(F)cc2)c2ccccc2n1 ?
Tgondii IFNg: 25

Results for CC(C)SCC(=O)N1CC[C@@H](c2ccc3c(c2)OCO3)[C@H](O)C1 ?
Tgondii IFNg: -2

How did CC1CCCCN1CCNC(=O)c1csc(-c2ccc(N3CCCC3)nc2)n1 (stereo unspecified) do in these assays?
Tgondii IFNg: -46

Results for Cc1cc(Cl)ccc1OCCCC(=O)NO ?
Tgondii IFNg: -83*

Results for CCCc1ccc(S(=O)(=O)N2CCc3nc(-c4cccc(OC)c4)sc3C2)cc1 ?
Tgondii IFNg: 2

How did CN(C)c1cc(C(=O)Nc2ccccc2OCC2CCCCO2)ccn1 (stereo unspecified) do in these assays?
Tgondii IFNg: -8

Results for Cc1nnnn1CCc1nc(C(C)C)nn1-c1ccccc1Cl ?
Tgondii IFNg: -3

What do the screens show for `CN(C)C(=O)CC1CC2(CCN(C(=O)N3CCOCC3)CC2)c2ccccc21` (stereo unspecified)?
Tgondii IFNg: 7

Results for O=C(NCCc1ccccc1)Nc1ccc(-c2nc(-c3ccccc3)co2)cc1 ?
Tgondii IFNg: 59

What do the screens show for `COc1cccc(-c2nc3c(s2)CN(S(=O)(=O)c2cc(C)cc(C)c2)CC3)c1`?
Tgondii IFNg: -85*

Results for Cc1ccc(S(=O)(=O)NCCc2csc(-c3ccc(Cl)cc3)n2)cc1C ?
Tgondii IFNg: -83*

Results for CCC(=O)N1CCC2(CC1)Nc1ccc(C)c(C)c1-n1cccc12 ?
Tgondii IFNg: 21

Results for COCc1ccc(C(=O)N2CCc3c(cc(-c4ccncc4)c(=O)n3CCN3CCCCC3)C2)s1 ?
Tgondii IFNg: -4

What do the screens show for `CCOC(=O)C(C)NC(=O)c1cc(-c2cccnc2)n[nH]1` (stereo unspecified)?
Tgondii IFNg: 12

Results for CCOC(=O)CC1(NC(=O)N2CCC3(CC2)Nc2ccccc2-n2cccc23)CCCCC1 ?
Tgondii IFNg: 447

How did Cc1ccc(-c2nc3c(s2)CN(C(=O)NCc2ccccc2)CC3)cc1 do in these assays?
Tgondii IFNg: -35

What do the screens show for `O=C(O)c1ccccc1C1CCN(C(=O)Cc2c[nH]c3ccccc23)C1` (stereo unspecified)?
Tgondii IFNg: -42

What do the screens show for `CCn1c(-c2cc(NC(=O)c3cncc(Br)c3)n[nH]2)cc2ccccc21`?
Tgondii IFNg: -103*

How did Cc1cnc(C(=O)N2CCC3(CCN(c4cnn(C)c4)C3=O)C2)cn1 (stereo unspecified) do in these assays?
Tgondii IFNg: 0

Results for O=C(NCCc1csc(-c2ccc(F)cc2)n1)C(=O)Nc1ccccc1 ?
Tgondii IFNg: -43

How did O=C(Cc1cccc(F)c1)N1CCC2(CC1)Nc1ccccc1-n1cccc12 do in these assays?
Tgondii IFNg: 29

How did CSc1ccccc1NC(=O)C1CCN(S(=O)(=O)c2ccc(F)cc2)CC1 do in these assays?
Tgondii IFNg: -7

Results for COc1cc(-c2coc3cc(OCc4ccccc4)c(OC)c(O)c3c2=O)cc(OCc2ccccc2)c1OC ?
Tgondii IFNg: -79*

What do the screens show for `O=C(NCC1OCCc2cn(Cc3ccccn3)nc21)c1ccco1` (stereo unspecified)?
Tgondii IFNg: 15

How did Cc1[nH]c(=O)[nH]c(=O)c1CN1CCc2onc(-c3ccccc3F)c2C1 do in these assays?
Tgondii IFNg: -28

What do the screens show for `O=C(CSC(=O)c1ccco1)Nc1cc(C(F)(F)F)cc(C(F)(F)F)c1`?
Tgondii IFNg: -43

Results for C[C@@H]1CCCCO[C@H](CN(C)S(=O)(=O)c2ccc(Cl)cc2)[C@@H](C)CN([C@@H](C)CO)C(=O)c2cc(NC(=O)Nc3ccc(C(F)(F)F)cc3)ccc2O1 ?
Tgondii IFNg: -20

What do the screens show for `O=C(COC(=O)c1cn(-c2ccccc2)nc1-c1ccccc1)c1ccc(Cl)cc1`?
Tgondii IFNg: -24

Results for C[C@H](NC(=O)[C@@H](O)c1cc(F)cc(F)c1)C(=O)N[C@@H]1C(=O)N(C)c2ccccc2-c2ccccc21 ?
Tgondii IFNg: -21

What do the screens show for `COc1cccc(CNC(=O)Cn2ncc3c(N4CCC(C)CC4)ncnc32)c1`?
Tgondii IFNg: -100*

Results for c1ccc(-c2nnc(-c3csc(-c4cccnc4)n3)o2)cc1 ?
Tgondii IFNg: 303

How did CC(=O)Nc1nc(C(=O)NC2CC3(CCOCC3)Oc3ccccc32)cs1 (stereo unspecified) do in these assays?
Tgondii IFNg: 14

Results for c1ccc(Cc2nc3ccccc3[nH]2)cc1 ?
Tgondii IFNg: -16

How did Cc1ccc2[nH]c(=O)c(-c3nc(-c4ccccc4Br)no3)c(O)c2c1 do in these assays?
Tgondii IFNg: -9

What do the screens show for `COc1ccc(-c2ccccc2OC(C)C(N)=O)cn1` (stereo unspecified)?
Tgondii IFNg: 2

Results for Cc1nc(C2CCCNC2)cc(N(C)Cc2noc3c2CCCC3)n1 (stereo unspecified) ?
Tgondii IFNg: -7

What do the screens show for `Cc1nccn1-c1ccc(CNC(=O)C(=O)N(C)c2ccccc2)cc1`?
Tgondii IFNg: 7

Results for Cc1ccc(CN2CCc3nc(NC(C)C)nc(C)c3C2)s1 ?
Tgondii IFNg: -6

How did C[C@H]1CN([C@@H](C)CO)C(=O)c2cc(NS(=O)(=O)c3cccs3)ccc2O[C@H]1CN(C)S(=O)(=O)c1ccc(Cl)cc1 do in these assays?
Tgondii IFNg: -4

How did COc1cc(C(=O)Nc2ccccc2-c2nc3ccccc3s2)cc(OC)c1OC do in these assays?
Tgondii IFNg: -90*

Results for COc1ccc2c(c1)C=C(CN1CCC(O)(c3cnc(OC)nc3OC)CC1)CO2 ?
Tgondii IFNg: 22

How did Cc1ccc(NC(=O)CC(=O)NCCCn2ccnc2)cc1Cl do in these assays?
Tgondii IFNg: 8

Results for COc1ccc2c(O[C@H]3CC4C(=O)N(C)CCCC/C=C\[C@@H]5C[C@@]5(C(=O)NS(=O)(=O)C5CC5)NC(=O)[C@@H]4C3)cc(-c3nc(C(C)C)cs3)nc2c1C (stereo partly specified) ?
Tgondii IFNg: -74*

What do the screens show for `COC(=O)c1cnc(NN2C(=O)CCC2=O)nc1C(F)(F)F`?
Tgondii IFNg: 65

What do the screens show for `Cc1cccc(S(=O)(=O)N2CCc3nc(-c4cnn(C)c4)nc(NC4CC4)c3C2)c1`?
Tgondii IFNg: -94*

What do the screens show for `CCOC(=O)c1nc(C)nc(Sc2ccc(Cl)cc2)c1C`?
Tgondii IFNg: 11

Results for CCNC(=O)NCCC1CN(C2Cc3ccccc3C2)CCO1 (stereo unspecified) ?
Tgondii IFNg: 3

Results for Cc1ccccc1-c1ccc([C@H]2[C@H](CO)N3CCCCN(S(=O)(=O)Cc4ccccc4)C[C@@H]23)cc1 ?
Tgondii IFNg: -47

What do the screens show for `CCOC(=O)c1c(NC(=O)c2cc(-c3ccccc3)nc3ccc(C)cc23)sc(C)c1C`?
Tgondii IFNg: 22

What do the screens show for `O=C(Cn1ncc2c(N3CCN(c4ccccn4)CC3)ncnc21)Nc1cccc(Cl)c1`?
Tgondii IFNg: -50
